The test system of assay [1] is Zika virus NS2B-NS3 protease (linked construct). The assay can be described thus: Primary screen NINDS Rhodamine qHTS for Zika virus inhibitors (AID 1347160). Also: nearly all actives have a fitted effect of over 55% in size. The method in brief: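 Each compound, titrated, sat 15 min with 25 nM linked protease before 1.5 microM Rhodamine110 substrate went in. Fluorescence gain over the next 15 min, in pH 8.0 Tris with Tween 20, gave Hill-fitted curves.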
(In general: Quantitative high-throughput screening tests each substance at several concentrations.)

The target in assay [2] is Calcium and integrin-binding protein 1 (Homo sapiens) (UniProt Q99828). The assay can be described thus: Primary qHTS for Identification of Calcium Integrin Binding Protein 1 (CIB1) Competitor (AID 1508620).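 Also: GST tagged CIB1 binding a fluorescein labelled alphaIIb integrin peptide tracer; top concentration of the series differs between compounds.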 The method in brief: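 CIB1-GST (1 uM final) and compound incubated 15 min at room temperature before adding FITC-alphaIIb peptide tracer (100 nM final). Competition for binding read by fluorescence polarization (ex 480, em 540) after another 15 min at room temperature.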

Assay [3] is described as follows: Primary qHTS for inhibitors of nuclear receptor binding SET domain protein 2 (NSD2) in an isogenic RCH-ACV NSD2 p.E1099K mutant (9B) (AID 1645876). Also: nearly all actives have a fitted effect of over 70% in size. Also: potency is read from the fitted curve at half-maximal effect.
Assay [4] is described as follows: Primary qHTS for inhibitors of nuclear receptor binding SET domain protein 2 (NSD2) in an RCH-ACV wild type WT cells (2C) (AID 1645877). Also: nearly all actives have a fitted effect of over 70% in size.
Assay [5] concerns the target Phospholipid hydroperoxide glutathione peroxidase GPX4 (Homo sapiens) (UniProt P36969). Kind of assay: Primary qHTS Assay for Inhibitors of Recombinant Selenoprotein Glutathione Peroxidase 4 (GPX4) (AID 1845192). Also: nearly all actives have a fitted effect of over 65% in size. The following applies: outcome: dose series up to 50 µM unless noted. The method in brief:
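NADPH consumption followed by fluorescence at 340/450 nm, t=0 and after 15 min at room temperature. Reaction started with cumene hydroperoxide (0.5 mM final) after 30 min compound–GPX4 preincubation; final 200 nM GPX4, 100 nM GR, 1 mM GSH, 0.5 mM NADPH.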

The target of assay [6] is Luciferin 4-monooxygenase (Photinus pyralis) (UniProt P08659). Kind of assay: Primary firefly luciferase (FLuc) qHTS assay for identification of artifact compounds. (AID 1845220). Also: nearly all actives have a fitted effect of over 60% in size. In a few lines: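 FLuc 10 nM; luciferin 10 uM; ATP 10 uM; Tris-acetate pH 7.6, Mg-acetate 10 mM; 15 min RT preincubation; 5 min reaction; luminescence.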
Assay [7] in a line: Primary fluorescence-based thiol-reactive (MSTI) qHTS assay for identification of artifact compounds. (AID 1845221).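 Also: thiol-reactive compounds lower the probe fluorescence signal; nearly all actives have a fitted effect of over 65% in size.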 The method in brief: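 First, 4 uM MSTI in 2% DMSO/PBS pH 7.4 was dispensed; next, compounds were added; then plates sat 1 h at room temperature without light. Finally, emission at 598 nm was recorded.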
In the next assay the test system is C33A. Kind of assay: Primary qHTS to identify gynecologic anti-cancer compounds using libraries of approved drugs and bioactive compounds (AID 1345084). Also: nearly all actives have a fitted effect of over 55% in size. The following applies: Gynecologic cancer cell panel viability, ATPlite luminescence, 48 h; series mostly up to 57.5 µM. In a few lines: (§1)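 48 h compound exposure at 37 C, 5% CO2; five-point qHTS. ATPlite luminescence readout of cell ATP.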

In a further assay the test system is CASKI. The description is as above. The note with it: Gynecologic cancer cell panel viability, ATPlite luminescence, 48 h; series mostly up to 57.5 µM. In a few lines:
as §1
A general note: ATP-based viability assays read luminescence as a measure of living cells.

A further assay concerns Es-2. The description is as above. The following applies: Gynecologic cancer cell panel viability, ATPlite luminescence, 48 h; series mostly up to 57.5 µM. In a few lines: as §1
In another assay the test system is HeLa. Described as above. The following applies: Gynecologic cancer cell panel viability, ATPlite luminescence, 48 h; series mostly up to 57.5 µM. In a few lines: as §1
The next assay concerns Hek293T. The assay is described as above. The note with it: Gynecologic cancer cell panel viability, ATPlite luminescence, 48 h, control line for the selectivity index; series mostly up to 57.5 µM. In a few lines: as §1
The next assay has as its system JEG-3. The description is as above. The following applies: Gynecologic cancer cell panel viability, ATPlite luminescence, 48 h; series mostly up to 57.5 µM. The method in brief: as §1
The next assay has as its system OV90. The assay is described as above. The following applies: Gynecologic cancer cell panel viability, ATPlite luminescence, 48 h; series mostly up to 57.5 µM. In a few lines:
as §1

For a further assay, the system named is PA-1. The assay is described as above. The following applies: Gynecologic cancer cell panel viability, ATPlite luminescence, 48 h; series mostly up to 57.5 µM. The method in brief: as §1
The subject of the next assay is Tov-21-G. Described as above. The note with it: Gynecologic cancer cell panel viability, ATPlite luminescence, 48 h; series mostly up to 57.5 µM. The method in brief:
as §1

The next assay has as its system Tov112D. The description is as above. The note with it: Gynecologic cancer cell panel viability, ATPlite luminescence, 48 h; series mostly up to 57.5 µM. The method in brief: as §1
Assay [8] deals with Glutathione peroxidase 1 (Homo sapiens) (UniProt P07203). The assay can be described thus: Primary qHTS Assay for Inhibitors of Recombinant Selenoprotein Glutathione Peroxidase 1 (GPX1) (AID 1845191). Also: nearly all actives have a fitted effect of over 65% in size. In a few lines: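 NADPH consumption tracked by fluorescence at 340/450 nm between t=0 and t=15 min, room temperature. Final mix: 10 nM GPX1, 100 nM glutathione reductase, 1 mM GSH, 0.5 mM NADPH, 0.5 mM cumene hydroperoxide, 0.01% BSA; 30 min compound–enzyme preincubation.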

Assay [9] relates to Nanoluciferase (engineered Oplophorus gracilirostris luciferase). Kind of assay: Primary Nanoluciferase (NLuc) qHTS assay for identification of artifact compounds. (AID 1845222). Also: potency is read from the fitted curve at half-maximal effect. In a few lines:
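NLuc from S16 cell medium (1:55) plus test compounds, 15 min, room temperature. Luminescence after Nano-Glo (1:100) addition, 5 min.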

The nature of assay [10]: Primary redox qHTS assay for identification of artifact compounds. (AID 1845223). The method in brief:
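Redox-cycling detection via DTT (250 uM final) oxidation coupled to Amplex Red (25 uM)/HRP (250 mU/mL) in HBSS. 15 min preincubation plus 30 min after DTT, room temperature. Ex/Em 525/598 nm; 4-parameter Hill fit against DMSO and 10 uM DA3003.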

Values without a mark were called inactive. Records with an inconclusive call do not appear. The source made the active and inactive calls. Calls follow the shape of the dose curve; as a rule, active = well fitted curve in the direction sought with a large enough effect; inconclusive = small, poorly fitted or top-dose-only effect, or another doubt; inactive = no such curve, though single readings can be large; an effect the other way counts as inactive or inconclusive.

Glutathione peroxidase 1 (Homo sapiens), sequence (P07203 whole entry, looked up): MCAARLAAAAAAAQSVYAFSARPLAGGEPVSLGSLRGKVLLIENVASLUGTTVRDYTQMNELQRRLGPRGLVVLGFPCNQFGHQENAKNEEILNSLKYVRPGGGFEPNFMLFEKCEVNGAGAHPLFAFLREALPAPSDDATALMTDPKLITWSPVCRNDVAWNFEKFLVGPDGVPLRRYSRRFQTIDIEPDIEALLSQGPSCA
Phospholipid hydroperoxide glutathione peroxidase GPX4 (Homo sapiens), sequence (P36969 whole entry, looked up): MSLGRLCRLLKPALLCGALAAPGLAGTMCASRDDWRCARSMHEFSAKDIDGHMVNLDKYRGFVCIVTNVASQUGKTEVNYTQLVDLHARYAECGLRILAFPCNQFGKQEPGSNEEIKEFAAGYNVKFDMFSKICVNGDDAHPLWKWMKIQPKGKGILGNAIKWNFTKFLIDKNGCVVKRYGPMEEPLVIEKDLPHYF
Calcium and integrin-binding protein 1 (Homo sapiens), sequence (Q99828 whole entry, looked up): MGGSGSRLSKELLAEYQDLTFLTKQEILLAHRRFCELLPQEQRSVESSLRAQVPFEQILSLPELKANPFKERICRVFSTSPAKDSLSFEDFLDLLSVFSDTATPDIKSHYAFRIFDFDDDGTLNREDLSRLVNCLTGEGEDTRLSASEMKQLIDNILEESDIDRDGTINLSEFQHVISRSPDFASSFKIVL

As for `CCCCc1nc(C)c(CC(=S)N(C)C)c(=O)n1Cc1ccc(-c2ccccc2-c2nn[nH]n2)cc1`, the Potency entry in [1], in [3], in assay [4], in [5], in [6] and in assay [7] was “inactive” each time. In addition, the Potency entry with C33A, with CASKI, in the assay on Es-2, in the assay with HeLa, with Hek293T and with JEG-3 was “inactive” each time. The Potency entry in the assay with OV90, in the assay with PA-1, in the assay on Tov-21-G and in the assay on Tov112D was “inactive” in each case. The outcome in assay [2] was inactive.
Take `CC1OC2O[C@H]3[C@@H](OCC(O)[C@H]3O)OC(=O)C34CCC(C)(C)CC3C3=CCC5C6(C)CC(O)C(OC7OC(CO)C(O)C(O)C7O[C@@H]7OC[C@H](OC(=O)CC(C)(O)CC(=O)OC1C(OC1OCC(O)C(O)C1O)C2O)[C@@H](O)[C@H]7O)C(C)(CO)C6CCC5(C)C3(C)CC4` (some centres undefined): the Potency result (in [1]; in [8]; in [5]; in assay [6]; in assay [7]; in the assay on CASKI) was “inactive” each time. Besides, the Potency entry in the assay on HeLa and in the assay with Hek293T was “inactive” throughout. Further, in assay [2], the outcome was inactive. In assay [3], the Potency is 8.93 µM (active).
As to `Cc1nc(C)c2c(n1)N(Cc1ccc(-c3ccccc3-c3nn[nH]n3)cc1)C(=O)CC2`, the Potency entry in assay [1], in assay [3], in [4], in assay [8], in [5] and in assay [6] was “inactive” in each case. In addition, the Potency result (in [7]; in [10]; with C33A; in the assay on CASKI; in the assay on Es-2; in the assay on HeLa) was “inactive” throughout. Also, the Potency entry in the assay on Hek293T, in the assay with JEG-3, in the assay on OV90, in the assay with PA-1, in the assay with Tov-21-G and in the assay on Tov112D was “inactive” each time. The result in assay [2] was inactive. In addition, the Potency in assay [9] was 21.3 µM (active).
For the compound `CCC(=O)c1cc(-c2ccc(Cl)cc2)n(-c2ccc(S(N)(=O)=O)cc2)c1C`, the Potency entry in assay [1], in assay [8], in [5], in [6], in assay [7] and in [10] was “inactive” throughout. Besides, the Potency result in the assay on C33A, with CASKI, in the assay on Es-2, with HeLa, in the assay on Hek293T and with JEG-3 was “inactive” in each case. The Potency entry in the assay on OV90, in the assay with PA-1, in the assay with Tov-21-G and with Tov112D was “inactive” each time. Also, the result in [2] was inactive. In addition, the Potency in [3] is 23 µM (active).
Consider `CC1CCN(c2cc(NC(=O)c3ccccc3)ncn2)CC1`, for which the Potency result in assay [1], in [8], in assay [5], in [6], in assay [7] and in [9] was “inactive” throughout. In addition, the Potency result (in assay [10]; in the assay with C33A; with CASKI; with Es-2; in the assay with HeLa; with Hek293T) was “inactive” each time. The Potency entry in the assay on JEG-3, in the assay with OV90, with Tov-21-G and in the assay on Tov112D was “inactive” each time. Besides, the outcome in assay [2] was inactive.
As for `CCNC(=O)[C@@H]1CCCN1C(=O)[C@H](CCCN=C(N)N)NC(=O)[C@H](CC(C)C)NC(=O)[C@@H](CC(C)C)NC(=O)[C@H](Cc1ccc(O)cc1)NC(=O)[C@H](CO)NC(=O)[C@H](Cc1c[nH]c2ccccc12)NC(=O)[C@H](Cc1cnc[nH]1)NC(=O)[C@@H]1CCC(=O)N1`, the Potency result in assay [1], in assay [3], in [5], in assay [6], in assay [7] and in [9] was “inactive” in each case. Moreover, the Potency entry in the assay on C33A, with CASKI, in the assay on Es-2, in the assay with HeLa, in the assay with Hek293T and in the assay with JEG-3 was “inactive” throughout. Also, the Potency result in the assay on OV90, in the assay with PA-1, in the assay on Tov-21-G and in the assay on Tov112D was “inactive” each time. Besides, in assay [2], the outcome was inactive.

The values are drawn from PubChem BioAssay (NCATS).
